The record followed here is the supplement of paper PMC11150407.

The campaign covered roughly 2,100 compounds. About 180 (8.6%) showed an effect of 50% or more. The full list was thinned out, with strong results kept by preference.

The test relates to MOLM1 and UCSD/AML1 (averaged). As to the kind of experiment: cell viability relative to DMSO control (POC); higher = less growth inhibition. The note with it: 1 µM; 72 h. The protocol:
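Primary viability screen in the 3q26 EVI1-high AML cell lines MOLM1 and UCSD/AML1 (1.5e3 cells/well, 384-well), compounds at 1 uM for 72 h. ATP CellTiter-Glo read-out given as percent of viable cells over DMSO control (POC), averaged over duplicates. DMSO was the negative control and 5 uM etoposide the positive control. This mapping covers the MicroSource Spectrum and Selleck anticancer libraries (drug names).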
Turning to `CCCCCCCCCc1ccc(O)cc1`, the cell viability (commonly a read-out of living cells in per cent, often relative to untreated cells) is 105%.
To `CCSCC[C@H](N)C(=O)O` belongs 99.2%; to `C[C@@H]1CC[C@]2(NC1)O[C@H]1C[C@H]3[C@@H]4CC=C5C[C@@H](O)CC[C@]5(C)[C@H]4CC[C@]3(C)[C@H]1[C@@H]2C`, 94.1%; to `COC(=O)[C@@H]1C[C@H](OC(C)=O)C(=O)[C@H]2[C@@]1(C)CC[C@H]1C(=O)O[C@H](c3ccoc3)C[C@]21C`, 104%.
In the case of `C=C[C@H]1CN2CC[C@H]1C[C@@H]2[C@@H](O)c1ccnc2ccccc12`, the cell viability amounted to 113%.
To `O=C1NC(=O)C(=O)C(=O)N1` belongs 100%; to `CC(C)=CCCC1(C)C=Cc2c(O)c3c(c(CC=C(C)C)c2O1)OC12C(CC4CC1C(C)(C)OC2(C/C=C(/C)C(=O)O)C4O)C3=O` (stereo unspecified), 94.1%; to `CC[C@@H](C(=O)[C@@H](C)[C@@H](O)[C@H](C)[C@@H]1O[C@@H]([C@@H](CC)C(=O)O)CC[C@@H]1C)[C@H]1O[C@]2(C=C[C@@H](O)[C@]3(CC[C@@](C)([C@H]4CC[C@](O)(CC)[C@H](C)O4)O3)O2)[C@H](C)C[C@@H]1C`, 20.9%.
With `COc1ccc(CCN2CCC(Nc3nc4ccccc4n3Cc3ccc(F)cc3)CC2)cc1`, the cell viability was found to be 95.2%.
`COc1cc2c(cc1OC)[C@H](C)NCC2`: the cell viability came to 94.2%.
Consider `O=C1CCC[C@@H]2[C@H]3C[C@@H](CN12)[C@@H]1CCCCN1C3.[O-][Cl+3]([O-])([O-])O`, for which the cell viability amounted to 95.6%.
In the case of `CC(C)[C@]12O[C@H]1[C@@H]1O[C@]13[C@]1(O[C@H]1C[C@H]1C4=C(CC[C@@]13C)C(=O)OC4)[C@@H]2O` [Triptolide] it was 2.21%; in that of `COP(N)(=O)SC` (stereo unspecified), 111%.
To `N#C/C(=C\c1cccc(O)c1)C(=O)O` [alpha-CYANO-3-HYDROXYCINNAMIC ACID] belongs 94.3%; to `CCCC(C)C1(CC)C(=O)NC(=S)NC1=O` (stereo unspecified), 96.6%; to `C=CCC1(C(C)CCC)C(=O)NC(=S)NC1=O` (stereo unspecified), 89.9%.
To `O=C(O)Cc1cnc[nH]1` belongs 101%; to `CNC(=O)Oc1cccc2c1OC(C)(C)C2`, 85.3%.
`C[C@]12CC[C@H](O)C[C@@H]1CC[C@@H]1[C@@H]2CC[C@]2(C)C(=O)CC[C@@H]12`: the cell viability is 98.7%.
In the case of `C[C@H]1O[C@@H](O[C@H]2[C@@H](O)C[C@H](O[C@H]3[C@@H](O)C[C@H](O[C@H]4CC[C@@]5(C)[C@H](CC[C@@H]6[C@@H]5CC[C@]5(C)[C@@H](C7=CC(=O)OC7)[C@@H](O)C[C@]65O)C4)O[C@@H]3C)O[C@@H]2C)C[C@H](O)[C@@H]1O` it was 3.82%; in that of `CC1=C2C(=CO[C@H](C)[C@H]2C)C(O)=C(C(=O)O)C1=O`, 104%; in that of `C[C@@H]1CC[C@@]2(OC1)O[C@H]1[C@@H](O)[C@H]3[C@@H]4CC[C@H]5C[C@@H](O[C@@H]6O[C@H](CO)[C@H](O[C@@H]7O[C@H](CO)[C@@H](O)[C@H](O[C@@H]8OC[C@@H](O)[C@H](O)[C@H]8O)[C@H]7O[C@@H]7O[C@H](CO)[C@H](O)[C@H](O[C@@H]8O[C@H](CO)[C@@H](O)[C@H](O)[C@H]8O)[C@H]7O)[C@H](O)[C@H]6O)[C@H](O)C[C@]5(C)[C@H]4CC[C@]3(C)[C@H]1[C@@H]2C`, 92.7%.
Turning to `CC[C@@H](C(=O)[C@@H](C)[C@@H](O)[C@H](C)[C@@H]1O[C@@H]([C@@H](CC)C(=O)O)CC[C@@H]1C)[C@H]1O[C@]2(C=C[C@@H](O)[C@]3(CC[C@@](C)([C@H]4CC[C@](O)(CC)[C@H](C)O4)O3)O2)[C@H](C)C[C@@H]1C` [Salinomycin (Procoxacin)], the cell viability came to 68.4%.
To `CN[C@@H]1[C@@H](O)[C@@H](O[C@@H]2[C@@H](O)[C@H](O[C@H]3O[C@H]([C@@H](C)O)[C@@H](O)[C@H](O)[C@H]3N)[C@@H](N)C[C@H]2N)OC[C@]1(C)O` belongs 92%; to `CC(C)N(CCC(C(N)=O)(c1ccccc1)c1ccccn1)C(C)C` (stereo unspecified), 113%.
In the case of `C[C@@H]1O[C@@H](O[C@@H]2C=C3CC[C@@H]4[C@H](CC[C@]5(C)[C@@H](c6ccc(=O)oc6)CC[C@]45O)[C@@]3(C)CC2)[C@H](O)[C@H](O)[C@H]1O`, the cell viability worked out at 2.01%.
To `C[C@H]1O[C@H](O[C@H]2[C@H](O)[C@@H](O)[C@@H](O)[C@H](O)[C@@H]2O)[C@@H](N)C[C@@H]1NC(=N)C(=O)O` belongs 103%; to `O=C(O)CCC1NCC2CC1CN1CCCCC21` (stereo unspecified), 93.6%; to `C[N+]1(C)CCc2cc3c(cc2[C@H]1[C@@H]1OC(=O)c2c1ccc1c2OCO1)OCO3`, 104%.
On to `C[C@]12CC[C@H]3[C@@H](CCC4=CC(=O)CC[C@@]43C)[C@@H]1CC[C@@H]2O`, for which the cell viability came out at 103%.
In the case of `C[C@]12CC[C@H](O)C[C@H]1CC[C@@H]1[C@@H]2C[C@@H](O)[C@]2(C)[C@@H](C3=CC(=O)OC3)CC[C@]12O`, the cell viability came out at 18.7%.
For `COc1cc([C@@H]2c3cc4c(cc3[C@H](O)[C@H]3COC(=O)[C@@H]23)OCO4)cc(OC)c1OC`, the cell viability came to 12.3%.
`C[C@]12CC[C@H]3[C@@H](CC[C@]4(O)C[C@@H](O)CC[C@]34C=O)[C@@]1(O)CC[C@@H]2C1=CC(=O)OC1`: the cell viability stood at 3.15%.
Regarding `COC[C@]12CN(C=O)[C@@H]3[C@@H]4[C@H](OC)[C@H]1[C@@]3([C@@H](OC)C[C@H]2O)[C@@H]1C[C@@]2(O)[C@H](OC(=O)c3ccccc3)[C@@H]1[C@]4(OC(C)=O)[C@@H](O)[C@@H]2OC`, the cell viability stood at 111%.
In the case of `CC(=O)O[C@H]1[C@H]2[C@@H](OC(=O)Cc3ccccc3)[C@@H](C)C[C@]2(OC(C)=O)C(=O)/C(C)=C/[C@@H]2[C@H](CC[C@@]13CO3)C2(C)C` it was 96.8%; in that of `O=C(NC(=O)c1c(F)cccc1F)Nc1ccc(Cl)cc1`, 118%; in that of `c1cc2c(cc1[C@H]1OC[C@H]3[C@@H]1CO[C@H]3c1ccc3c(c1)OCO3)OCO2`, 84.6%.
On to `COc1cc2ccc(=O)oc2c2ccoc12`, for which the cell viability came out at 104%.
For `CO[C@H]1[C@H](O)[C@H](O[C@H]2CC[C@@]3(C=O)[C@H](CC[C@@H]4[C@@H]3CC[C@]3(C)[C@@H](C5=CC(=O)OC5)CC[C@]43O)C2)O[C@@H](C)[C@@H]1O`, the cell viability was found to be 1.75%.
As to `CN(C)C(=S)SSC(=S)N(C)C`, the cell viability was found to be 1.29%.
To `CC(=O)[O][Hg][c]1ccccc1` belongs 1.17%.
In the case of `COc1cc2c(cc1OC)[C@@H]1C(=O)c3ccc4oc(C(C)C)cc4c3O[C@@H]1CO2` it was 81.7%; in that of `CNC(=O)Oc1ccc2c(c1)[C@]1(C)CCN(C)[C@@H]1N2C`, 106%.
To `C=CCc1ccc(OC)cc1` belongs 107%; to `CC[C@@H](CO)NC(=O)[C@@H]1C=C2c3cccc4[nH]cc(c34)C[C@H]2N(C)C1`, 98%; to `c1ccc(/N=N/c2ccccc2)cc1`, 96.4%.
Consider `CC(=O)[C@H]1CC[C@H]2[C@@H]3CC[C@H]4C[C@H](O)CC[C@]4(C)[C@H]3CC[C@]12C`, for which the cell viability worked out at 87.7%.
Take `COc1cc2c(c(OC)c1OC)-c1ccc(OC)c(=O)cc1[C@@H](NC(C)=O)CC2`: the cell viability was found to be 6.75%.
Regarding `CC1(C)C(=O)C=C[C@@]2(C)C1=C(O)C(=O)[C@]1(C)[C@@H]2CC[C@@]2(C)[C@H](c3ccoc3)C[C@H]3O[C@]321`, the cell viability turned out to be 85.9%.
Regarding `CC(=O)O[C@H]1C[C@@H]2CC[C@@H]3[C@H](CC[C@@]4(C)[C@H]3C[C@H]([N+]3(C)CCCCC3)[C@@H]4OC(C)=O)[C@@]2(C)C[C@@H]1[N+]1(C)CCCCC1`, the cell viability was found to be 88.6%.
To `C[C@@H]1C[C@@H]([C@H](O)CC2CC(=O)NC(=O)C2)C(=O)[C@@H](C)C1` belongs 18.4%.
